This passage reports outcome and AC50 results from PubChem BioAssay (EPA / NIEHS).

In assay [1] the target is CCAAT/enhancer-binding protein beta (Homo sapiens) (UniProt P17676). Kind of assay: ATG_C_EBP_CIS: Attagene CIS-FACTORIAL HepG2 Assay for human CCAAT/Enhancer Binding Protein (C/EBP) beta (AID 2282927). To be noted: HepG2 Attagene cis-factorial transcription factor reporter; actives raise or lower the signal. In short, it runs like this: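 HepG2 transiently transfected with multiplexed reporter units under cis-regulatory promoters reporting endogenous C/EBPb activity. After 24 h exposure, reporter mRNA assayed by RT-PCR, fluorescent labelling, HpaI digestion and capillary electrophoresis; bidirectional fitting versus DMSO.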
Sequence of CCAAT/enhancer-binding protein beta (Homo sapiens) (P17676 whole entry, looked up): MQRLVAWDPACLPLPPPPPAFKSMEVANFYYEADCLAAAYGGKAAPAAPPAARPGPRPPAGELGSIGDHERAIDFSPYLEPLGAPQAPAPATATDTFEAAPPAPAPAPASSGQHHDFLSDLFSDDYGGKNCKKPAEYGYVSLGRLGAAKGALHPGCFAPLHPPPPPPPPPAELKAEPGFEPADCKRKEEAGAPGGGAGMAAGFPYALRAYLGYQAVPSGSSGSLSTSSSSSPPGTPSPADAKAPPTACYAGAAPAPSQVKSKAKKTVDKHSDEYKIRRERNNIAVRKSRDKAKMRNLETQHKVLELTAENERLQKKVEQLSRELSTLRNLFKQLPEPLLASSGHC

Assay [2] can be described thus: ATG_DR4_LXR_CIS: Attagene CIS-FACTORIAL HepG2 Assay for human Liver X Receptor (LXR), DR4 submotif (AID 2282929). To be noted: HepG2 Attagene DR4 cis-reporter, mRNA transcription; actives raise or lower the signal. In short, it runs like this:
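Total RNA from 24 h-treated, MRTU-transfected HepG2 cells underwent reverse transcription, PCR, fluorescent primer extension and restriction digestion before capillary electrophoresis. Both increases and decreases in reporter signal were fitted against DMSO.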

Assay [3] is described as follows: ATG_AP_2_CIS: Attagene CIS-FACTORIAL HepG2 Assay for human Activator Protein 2 (AP-2) (AID 2282932). Conditions: HepG2 AP-2 cis-reporter, Attagene transcription factor profiling; actives raise or lower the signal. In short, it runs like this: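 Liver-derived HepG2 line, cis-reporter system measuring endogenous factors; 24 h dosing; reporter mRNA detected by fluorescent RT-PCR and capillary electrophoresis.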

Assay [4] concerns the target Transcription factor E2F1 (Homo sapiens) (UniProt Q01094). The assay can be described thus: ATG_E2F_CIS: Attagene CIS-FACTORIAL HepG2 Assay for human E2F Transcription Factor 1 (AID 2282935). To be noted: HepG2 Attagene cis-reporter, E2F reporter RNA transcripts; actives raise or lower the signal. A digest of the protocol:
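Liver-derived HepG2 cells expressing transfected promoter-driven reporter units received test chemical for 24 hours. Signal gains or losses were fitted bidirectionally against DMSO.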

Assay [5] is described as follows: ATG_E_Box_CIS: Attagene CIS-FACTORIAL HepG2 Assay for human Enhancer Box (E-box) (AID 2282936). Conditions: HepG2 E-box cis-reporter transcription, actives raise or lower the signal. In short, it runs like this:
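In this cell-based setup, HepG2 cells bearing transfected promoter-driven reporter units were exposed to chemicals for 24 h; reporter transcripts were amplified, 6-FAM-labelled, cut with HpaI and sized by capillary electrophoresis.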

Assay [6] is described as follows: ATG_M_19_CIS: Attagene CIS-FACTORIAL HepG2 Assay for M19 Transcription Factor (Internal Marker) (AID 2282939). To be noted: HepG2 Attagene CIS-FACTORIAL M19 internal marker reporter; actives raise or lower the signal. In short, it runs like this: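 Chemical-treated HepG2 (24 h) with MRTU constructs; reporter transcripts detected by fluorescent RT-PCR fragment analysis on capillary electrophoresis. Internal background marker, DMSO as baseline.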

Assay [7] is described as follows: ATG_GLI_CIS: Attagene CIS-FACTORIAL HepG2 Assay for human Zinc Finger Protein GLI1 (AID 2282945). Conditions: HepG2, Attagene cis-factorial reporter mRNA, GLI element; actives raise or lower the signal. A digest of the protocol: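 Transiently transfected HepG2 cells report endogenous transcription factor activity via cis-element-driven reporter units. After 24 h compound exposure, reporter mRNA was measured by RT-PCR with capillary electrophoresis; bidirectional fitting against DMSO baseline.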

The nature of assay [8]: ATG_ISRE_CIS: Attagene CIS-FACTORIAL HepG2 Assay for human Interferon Regulatory Factor 1 (IRF1) binding to an Interferon-Stimulated Response Element (ISRE) (AID 2282948). Conditions: HepG2 ISRE cis-reporter (Attagene), mRNA transcription readout; actives raise or lower the signal. A digest of the protocol:
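Endogenous transcription factor activity read as reporter transcript abundance via RT-PCR and capillary electrophoresis. HepG2 cells transiently transfected, 24 h chemical exposure. Gain or loss fitted against DMSO baseline.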

A short description of assay [9]: ATG_M_32_CIS: Attagene CIS-FACTORIAL HepG2 Assay for M32 Transcription Factor (Internal Marker) (AID 2282949).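 Also: background control marker of the multiplexed CIS panel rather than a real target.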 Conditions: HepG2 Attagene cis-factorial M32 reporter, mRNA; actives raise or lower the signal. In short, it runs like this: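 HepG2 transfectants (cis-regulated reporter transcription units) dosed 24 h. Reporter mRNA by RT-PCR plus CE, analysed as gain or loss relative to DMSO.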

The nature of assay [10]: ATG_PXRE_CIS: Attagene CIS-FACTORIAL HepG2 Assay for human Pregnane X Receptor Element (PXRE) (AID 2282957). To be noted: HepG2 Attagene CIS-FACTORIAL PXRE reporter, mRNA; actives raise or lower the signal. In short, it runs like this: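 Bidirectional activity, baselined to DMSO, derived from reporter mRNA fluorescence (RT-PCR plus capillary electrophoresis) in HepG2 cells bearing cis-promoter reporter units, 24 h exposure.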

Assay [11] is described as follows: ATG_Sox_CIS: Attagene CIS-FACTORIAL HepG2 Assay for human SRY-box transcription factor (SOX) (AID 2282960). To be noted: HepG2 Attagene cis-factorial SOX reporter, mRNA; actives raise or lower the signal. In short, it runs like this: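 HepG2, cis reporter units, 24 h exposure. Reporter mRNA: RT-PCR → FAM labelling → HpaI → CE fluorescence. Bidirectional fit vs DMSO.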

Assay [12] addresses Transcription factor Sp1 (Homo sapiens) (UniProt P08047). The assay can be described thus: ATG_Sp1_CIS: Attagene CIS-FACTORIAL HepG2 Assay for human Specificity Protein 1 (Sp1) (AID 2282961). Conditions: HepG2 Sp1 cis-reporter transcription, actives raise or lower the signal. In short, it runs like this: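 Liver-derived HepG2 cells, cis-element reporter library, 24 h treatment; RNA isolated, cDNA amplified with reporter-specific primers, FAM-labeled fragments sized on capillary analyzer. DMSO baseline, bidirectional curve fit.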

The target of assay [13] is Signal transducer and activator of transcription 3 (Homo sapiens) (UniProt P40763). The assay can be described thus: ATG_STAT3_CIS: Attagene CIS-FACTORIAL HepG2 Assay for human Signal Transducer and Activator of Transcription 3 (STAT3) (AID 2282963). Conditions: HepG2, Attagene cis-factorial STAT3 reporter transcription; actives raise or lower the signal. A digest of the protocol:
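Fluorescence intensity of 6-FAM-labelled reporter fragments, separated by capillary electrophoresis after RT-PCR, gave the signal. Cells were HepG2 transfected with cis-element reporter units and treated 24 h; fitting was bidirectional relative to DMSO.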

A short description of assay [14]: ATG_TA_CIS: Attagene CIS-FACTORIAL HepG2 Assay for human TA Basal Promoter (AID 2282964). To be noted: HepG2 Attagene CIS-factorial TA basal promoter reporter; actives raise or lower the signal. In short, it runs like this: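 Background internal-marker endpoint from a 52-component HepG2 cis-reporter panel. Cells treated 24 h; reporter transcripts quantified via RT-PCR and CE fluorescence against DMSO baseline.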

A short description of assay [15]: ATG_TCF_b_cat_CIS: Attagene CIS-FACTORIAL HepG2 Assay for human T-Cell-Factor with beta-catenin (TCF/b-cat) (AID 2282965). To be noted: HepG2 TCF/beta-catenin cis-reporter transcription, actives raise or lower the signal. A digest of the protocol: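 HepG2 cells transiently transfected with cis-promoter-driven multiplexed reporter units; reporter mRNA measured 24 h after dosing by RT-PCR, FAM labelling, HpaI digestion and capillary electrophoresis. Bidirectional fitting relative to DMSO baseline.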

Assay [16] in a line: ATG_TAL_CIS: Attagene CIS-FACTORIAL HepG2 Assay for human TAL Basal Promoter (AID 2282966).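 Also: background control endpoint measuring basal TAL promoter reporter mRNA not a specific factor.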 Conditions: HepG2 Attagene cis-factorial TAL promoter reporter; actives raise or lower the signal. A digest of the protocol:
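Human hepatoma HepG2 cells, transfected with promoter-regulated reporter units, were treated 24 h. Reporter transcript levels, measured through RT-PCR and capillary electrophoresis, were fitted for gain or loss relative to DMSO.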

Assay [17] concerns the target X-box-binding protein 1 (Homo sapiens) (UniProt P17861). Kind of assay: ATG_Xbp1_CIS: Attagene CIS-FACTORIAL HepG2 Assay for human X-box Binding Protein 1 (XBP1) (AID 2282972). Conditions: HepG2 XBP1 cis-element reporter, Attagene multiplex; actives raise or lower the signal. A digest of the protocol: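 Reporter transcripts were quantified by RT-PCR with fluorescent primer extension and capillary electrophoresis after 24 h chemical exposure. Cells: transiently transfected HepG2 carrying cis-regulated reporter constructs; data fitted bidirectionally relative to DMSO.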

For assay [18], the target named is Transcriptional activator Myb (Homo sapiens) (UniProt P10242). Kind of assay: ATG_Myb_CIS: Attagene CIS-FACTORIAL HepG2 Assay for human Myeloblastosis (Myb) Proto-Oncogene Transcription Factor (AID 2282986). To be noted: HepG2 Attagene CIS-FACTORIAL Myb reporter transcription; actives raise or lower the signal. In short, it runs like this:
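After 24 h of compound dosing, total RNA from transfected HepG2 cells is reverse-transcribed and the reporter sequences amplified, labeled and separated by capillary electrophoresis. Values come from bidirectional fitting against DMSO.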

The target in assay [19] is Myc proto-oncogene protein (Homo sapiens) (UniProt P01106). Kind of assay: ATG_Myc_CIS: Attagene CIS-FACTORIAL HepG2 Assay for human Myelocytomatosis (Myc) Proto-Oncogene Transcription Factor (AID 2282990). Conditions: HepG2, Attagene cis-reporter transcription factor activity; actives raise or lower the signal. A digest of the protocol:
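Transiently transfected HepG2 cells bearing cis-promoter reporter units for endogenous transcription factors; 24 h exposure. Reporter mRNA measured by RT-PCR, 6-FAM primer extension, HpaI cut and capillary electrophoresis; bidirectional fit relative to DMSO.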

Assay [20] can be described thus: ATG_Oct_MLP_CIS: Attagene CIS-FACTORIAL HepG2 Assay for human Octamer-Binding Transcription Factor (Oct) (AID 2282993). Conditions: HepG2 Attagene cis-factorial Oct reporter, mRNA; actives raise or lower the signal. In short, it runs like this:
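Using HepG2 cells bearing transfected cis-reporter constructs, mRNA induction was read after 24 h by fluorescent RT-PCR and capillary electrophoresis, with DMSO defining baseline for gain- or loss-of-signal fits.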

The source made the active and inactive calls. The calls were made as follows: active = hit-call score of the fitted dose curve at least 0.9, where 1 is the maximum; inactive = score below 0.9.

Sequence of Myc proto-oncogene protein (Homo sapiens) (P01106 whole entry, looked up): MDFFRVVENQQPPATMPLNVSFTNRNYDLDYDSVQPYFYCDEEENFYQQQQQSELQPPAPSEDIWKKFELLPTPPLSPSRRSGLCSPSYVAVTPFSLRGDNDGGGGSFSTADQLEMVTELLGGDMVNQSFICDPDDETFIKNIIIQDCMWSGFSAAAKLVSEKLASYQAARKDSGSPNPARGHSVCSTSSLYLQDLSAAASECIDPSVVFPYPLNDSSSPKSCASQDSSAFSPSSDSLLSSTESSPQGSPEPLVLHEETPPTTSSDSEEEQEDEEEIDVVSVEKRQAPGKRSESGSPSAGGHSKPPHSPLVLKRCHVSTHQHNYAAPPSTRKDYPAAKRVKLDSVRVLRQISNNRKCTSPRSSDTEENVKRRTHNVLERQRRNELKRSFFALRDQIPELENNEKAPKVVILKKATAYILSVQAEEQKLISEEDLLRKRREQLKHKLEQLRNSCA
Sequence of Signal transducer and activator of transcription 3 (Homo sapiens) (P40763 whole entry, looked up, the tested form may be a part): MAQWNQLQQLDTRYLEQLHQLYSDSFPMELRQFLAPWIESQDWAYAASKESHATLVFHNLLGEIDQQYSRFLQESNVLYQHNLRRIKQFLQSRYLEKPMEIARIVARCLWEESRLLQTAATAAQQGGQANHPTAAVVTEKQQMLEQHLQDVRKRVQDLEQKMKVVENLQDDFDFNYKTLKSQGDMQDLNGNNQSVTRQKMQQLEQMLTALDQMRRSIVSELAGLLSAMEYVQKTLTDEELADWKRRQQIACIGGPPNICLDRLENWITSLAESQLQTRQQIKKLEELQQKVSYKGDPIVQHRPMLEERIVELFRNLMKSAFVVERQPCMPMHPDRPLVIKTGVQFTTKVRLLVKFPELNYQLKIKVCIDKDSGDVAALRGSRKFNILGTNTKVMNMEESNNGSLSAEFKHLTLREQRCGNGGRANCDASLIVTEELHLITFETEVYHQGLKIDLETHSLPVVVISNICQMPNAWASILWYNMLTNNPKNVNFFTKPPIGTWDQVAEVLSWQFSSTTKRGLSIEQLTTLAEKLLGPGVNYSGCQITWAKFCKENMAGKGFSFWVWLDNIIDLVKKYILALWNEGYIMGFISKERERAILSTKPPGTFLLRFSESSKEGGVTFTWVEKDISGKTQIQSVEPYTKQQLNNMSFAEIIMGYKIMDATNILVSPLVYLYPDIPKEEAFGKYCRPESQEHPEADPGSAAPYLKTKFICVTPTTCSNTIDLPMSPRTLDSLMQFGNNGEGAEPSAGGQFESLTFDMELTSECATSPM
Sequence of X-box-binding protein 1 (Homo sapiens) (P17861 whole entry, looked up): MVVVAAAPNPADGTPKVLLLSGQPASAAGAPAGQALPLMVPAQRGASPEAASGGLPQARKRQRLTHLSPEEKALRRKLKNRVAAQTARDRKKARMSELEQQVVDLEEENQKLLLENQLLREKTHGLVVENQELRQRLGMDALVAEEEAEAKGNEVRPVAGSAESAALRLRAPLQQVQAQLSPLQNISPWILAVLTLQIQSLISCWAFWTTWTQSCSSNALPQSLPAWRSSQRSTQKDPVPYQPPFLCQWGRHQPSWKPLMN
Sequence of Transcription factor Sp1 (Homo sapiens) (P08047 whole entry, looked up, the tested form may be a part): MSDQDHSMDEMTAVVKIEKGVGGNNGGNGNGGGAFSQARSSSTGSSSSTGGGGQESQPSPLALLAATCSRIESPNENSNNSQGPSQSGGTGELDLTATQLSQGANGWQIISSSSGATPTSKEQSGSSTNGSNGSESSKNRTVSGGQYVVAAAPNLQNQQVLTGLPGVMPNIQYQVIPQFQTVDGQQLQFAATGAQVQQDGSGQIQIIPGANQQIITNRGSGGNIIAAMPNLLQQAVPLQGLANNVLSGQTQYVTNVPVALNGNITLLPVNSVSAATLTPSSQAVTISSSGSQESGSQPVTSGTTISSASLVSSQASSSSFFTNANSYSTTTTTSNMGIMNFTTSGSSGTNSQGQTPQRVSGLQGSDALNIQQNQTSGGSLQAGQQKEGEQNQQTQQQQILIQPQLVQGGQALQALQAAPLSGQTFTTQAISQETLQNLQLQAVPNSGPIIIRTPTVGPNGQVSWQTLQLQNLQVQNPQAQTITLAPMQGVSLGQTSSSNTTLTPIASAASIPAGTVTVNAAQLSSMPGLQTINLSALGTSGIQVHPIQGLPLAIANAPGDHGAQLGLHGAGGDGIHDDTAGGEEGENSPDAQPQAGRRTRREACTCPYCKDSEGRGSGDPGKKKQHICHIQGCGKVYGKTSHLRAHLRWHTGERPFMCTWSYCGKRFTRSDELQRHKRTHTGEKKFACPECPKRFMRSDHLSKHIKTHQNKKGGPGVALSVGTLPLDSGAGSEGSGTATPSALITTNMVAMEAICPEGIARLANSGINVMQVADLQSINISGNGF
Sequence of Transcriptional activator Myb (Homo sapiens) (P10242 whole entry, looked up): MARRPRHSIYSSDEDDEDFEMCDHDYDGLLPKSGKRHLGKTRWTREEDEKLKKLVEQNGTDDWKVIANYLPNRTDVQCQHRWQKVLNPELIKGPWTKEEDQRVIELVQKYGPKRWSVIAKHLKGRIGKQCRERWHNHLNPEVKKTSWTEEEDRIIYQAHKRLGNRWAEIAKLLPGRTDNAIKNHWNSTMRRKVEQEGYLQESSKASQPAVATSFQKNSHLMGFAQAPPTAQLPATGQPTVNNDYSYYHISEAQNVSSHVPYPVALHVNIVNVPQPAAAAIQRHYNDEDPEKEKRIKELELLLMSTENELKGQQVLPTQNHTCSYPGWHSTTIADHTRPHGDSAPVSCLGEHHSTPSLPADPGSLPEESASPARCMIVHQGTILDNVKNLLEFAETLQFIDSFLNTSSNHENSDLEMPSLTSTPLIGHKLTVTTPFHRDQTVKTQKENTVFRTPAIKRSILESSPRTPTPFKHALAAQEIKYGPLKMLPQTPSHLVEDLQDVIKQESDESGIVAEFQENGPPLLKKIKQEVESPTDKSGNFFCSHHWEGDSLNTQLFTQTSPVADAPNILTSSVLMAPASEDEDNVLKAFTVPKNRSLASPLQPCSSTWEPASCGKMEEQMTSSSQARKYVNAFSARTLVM
Sequence of Transcription factor E2F1 (Homo sapiens) (Q01094 whole entry, looked up): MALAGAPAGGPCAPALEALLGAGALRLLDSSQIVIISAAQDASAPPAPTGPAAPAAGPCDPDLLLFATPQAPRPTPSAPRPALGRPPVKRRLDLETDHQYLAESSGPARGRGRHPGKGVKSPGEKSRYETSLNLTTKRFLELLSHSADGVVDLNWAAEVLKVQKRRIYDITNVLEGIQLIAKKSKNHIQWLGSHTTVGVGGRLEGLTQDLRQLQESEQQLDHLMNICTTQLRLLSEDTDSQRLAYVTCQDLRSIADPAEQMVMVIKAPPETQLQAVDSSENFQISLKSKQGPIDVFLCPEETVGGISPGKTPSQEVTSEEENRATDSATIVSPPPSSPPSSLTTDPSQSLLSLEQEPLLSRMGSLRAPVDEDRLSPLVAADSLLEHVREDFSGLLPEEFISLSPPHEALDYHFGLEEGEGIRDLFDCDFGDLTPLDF

As for `Nc1c(Cl)c(Cl)c(Cl)c(Cl)c1Cl`, the outcome in assay [1], in assay [2], in [3], in [4], in [5] and in assay [6] was inactive. The compound was classed as inactive in assay [7], in assay [8], in assay [9], in assay [11], in assay [12] and in assay [13]. For the same compound, the compound was called inactive in assay [14], in assay [15], in assay [16], in assay [17], in assay [18] and in assay [19]. Further, the call in assay [20] was inactive. Moreover, in assay [10], the concentration at half-maximal activity (AC50) was 15.4 µM (active).
On to `CC1CCCC1.[C-]#[O+].[C-]#[O+].[C-]#[O+].[Mn]`, for which the outcome in assay [1], in assay [2], in assay [3], in [4], in assay [6] and in assay [7] was inactive. Further, the outcome in [9], in assay [10], in [11], in assay [12], in assay [13] and in assay [14] was inactive. Also, the result in assay [15], in assay [16], in assay [17], in assay [18], in assay [19] and in [20] was inactive. The AC50 in assay [5] is 16.8 µM (active); in assay [8], 35.2 µM (active).
As for `Oc1ccc(Cl)cc1`, the result in [1], in assay [2], in assay [3], in assay [4], in [5] and in assay [6] was inactive. Moreover, the call in [7], in assay [8], in assay [9], in [11], in assay [12] and in assay [13] was inactive. Moreover, the outcome in [14], in [15], in [16], in [17], in [18] and in [19] was inactive. In assay [20], the compound was classed as inactive. In [10], the AC50 is 27.9 µM (active).
Take `C[N+](C)(C)CC(=O)O`: the outcome in assay [1], in [2], in assay [3], in [4], in [5] and in assay [6] was inactive. In addition, the result in [7], in [8], in assay [9], in assay [10], in assay [11] and in assay [12] was inactive. The compound was classed as inactive in assay [13], in [14], in [15], in [16], in [17] and in [18]. Also, the outcome in assay [19] and in [20] was inactive.
For the compound `CNC(=O)Oc1cc(C)c(SC)c(C)c1`, the outcome in [1], in assay [2], in assay [3], in assay [4], in [5] and in assay [6] was inactive. Besides, the result in assay [7], in assay [9], in assay [12], in assay [13], in assay [14] and in assay [15] was inactive. The outcome in assay [16], in assay [18] and in assay [19] was inactive. Also, the AC50 was 100 µM (active) in assay [8]; 26.7 µM (active) in assay [10]; 27.1 µM (active) in [11]; 68.3 µM (active) in [17]; 68.7 µM (active) in assay [20].
Consider `CC1(C)[C@H](C(=O)O[C@H](C#N)c2cccc(Oc3ccccc3)c2)[C@@H]1C=C(Br)Br`, for which the outcome in [1], in assay [2], in [3], in assay [4], in assay [5] and in assay [6] was inactive. Further, the result in assay [7], in assay [8], in assay [9], in [11], in assay [12] and in assay [13] was inactive. The compound was classed as inactive in [14], in assay [15], in assay [16], in [17], in assay [18] and in [19]. In assay [20], the compound was classed as inactive. In addition, the AC50 in assay [10] is 0.312 µM (active).
Take `O=[N+]([O-])c1ccc(Cl)cc1`: the outcome in assay [1], in [2], in assay [3], in assay [4], in [5] and in assay [6] was inactive. For the same compound, the compound was called inactive in [7], in assay [8], in [9], in assay [10], in assay [11] and in assay [12]. In addition, the compound was called inactive in [13], in assay [14], in [15], in assay [16], in assay [17] and in assay [18]. In addition, the result in [19] and in [20] was inactive.
